Data as given in PubChem BioAssay (NCATS).
Results filed as inconclusive are left out. For some of these results: Measured potencies and affinities stand elsewhere. Active and inactive are the calls of the source. Unless noted, the rule behind the calls is not given here.

assay: not given; conditions: Ebola virus entry assay, reporter ratio channel; AC50: Channel type: primary unless noted; outcome: Channel type: primary unless noted

| Compound | outcome |
| --- | --- |
| CNC(C)(C)Cc1ccccc1 | inactive |
| C[C@]12CC[C@H]3[C@@H](CCC4=CC(=O)CC[C@@H]43)[C@@H]1CC[C@@H]2OC(=O)CCC1CCCCC1 | inactive |
| Clc1ccccc1N1CCNCC1 | inactive |
| COC(=O)C(Cl)C(=O)OC | inactive |
| CCN[C@@H](C)Cc1cccc(C(F)(F)F)c1 | inactive |
| CCCOC(=O)c1cncn1C(C)c1ccccc1 (centres undefined) | inactive |
| O=c1oc2ccccc2c(O)c1Cc1c(O)c2ccccc2oc1=O | inactive |
| O=[N+]([O-])O[C@H]1CO[C@H]2[C@@H]1OC[C@H]2O[N+](=O)[O-] | inactive |
| C=CCN1C[C@H](C)N([C@H](c2ccc(C(=O)N(CC)CC)cc2)c2cccc(OC)c2)C[C@H]1C | inactive |
| c1ccc(CN2CCNCC2)cc1 | inactive |
| O=C(O)/C=C\C(=O)O | inactive |
| Clc1ccc(C(c2ccc(Cl)cc2)C(Cl)(Cl)Cl)cc1 | inactive |
| Clc1cccc(SC2CCNCC2)n1 | inactive |
| CNCC(=O)c1ccc(O)c(O)c1 | inactive |
| COc1cccc(C(=O)CCN[C@@H](C)[C@H](O)c2ccccc2)c1 | inactive |
| C[N+]1(CCF)[C@@H]2CC[C@H]1CC(OC(=O)C(O)(c1ccccc1)c1ccccc1)C2 (some centres undefined) | inactive |

assay: not given; conditions: Ebola virus entry assay, blue channel (ratio component)

| Compound | outcome |
| --- | --- |
| COc1cc(CC(C)N)cc(OC)c1OC (centres undefined) | inactive |
| CC(=O)C1CCOC1=O (centres undefined) | inactive |
| C[C@@H](N)[C@@H](O)c1ccccc1 | inactive |
| O=C1OC(c2ccc(O)c(S(=O)(=O)O)c2)(c2ccc(O)c(S(=O)(=O)O)c2)c2c(Br)c(Br)c(Br)c(Br)c21 | inactive |
| CCC(C)C(C)(COC(N)=O)COC(N)=O (centres undefined) | inactive |
| CC(C(=O)c1ccccc1)N(C)C (centres undefined) | inactive |
| COC(=O)[C@@H](N)CCCN/C(N)=N/[N+](=O)[O-] | inactive |
| CN1C(=O)CCS(=O)(=O)C1c1ccc(Cl)cc1 (centres undefined) | inactive |
| c1ccc(N2CCNCC2)cc1 | inactive |
| COc1cc(CCN)cc(OC)c1OC | inactive |
| COc1ccc2c(c1OC)C(=O)O[C@H]2[C@@H]1c2cc3c(cc2CCN1C)OCO3 | inactive |
| NC(=O)c1cc([N+](=O)[O-])cc([N+](=O)[O-])c1 | inactive |
| CCC1(c2ccc(N)cc2)CCC(=O)NC1=O (centres undefined) | inactive |
| O=C1c2ccccc2C(=O)c2ccccc21 | inactive |
| NC(=O)CS(=O)C(c1ccccc1)c1ccccc1 (centres undefined) | inactive |
| CC(C)(N)Cc1ccccc1Cl | inactive |
| CC[N+]1(CC)CCC(OC(=O)C(O)(c2ccccc2)c2ccccc2)C1 (centres undefined) | inactive |
| CCC(CC)(CNC(=O)CCCO)c1cccc(OC)c1 | inactive |
| CN1C(=O)NC(=O)C(C)(C2=CCCCC2)C1=O (centres undefined) | inactive |
| CCCCC/C=C\C/C=C\C/C=C\C/C=C\CCCC(=O)NCC(=O)O | inactive |

| Compound | outcome |
| --- | --- |
| CN(C)CCc1c[nH]c2cccc(OP(=O)(O)O)c12 | inactive |
| NCCc1ccc(O)cc1 | inactive |
| CCN(CCO)CCn1c(Cc2ccccc2)nc2c1c(=O)n(C)c(=O)n2C | inactive |
| CNC(C)(C)Cc1ccccc1 | inactive |
| C[C@]12CC[C@H]3[C@@H](CCC4=CC(=O)CC[C@@H]43)[C@@H]1CC[C@@H]2OC(=O)CCC1CCCCC1 | inactive |
| Clc1ccccc1N1CCNCC1 | inactive |
| COC(=O)C(Cl)C(=O)OC | inactive |
| CCN[C@@H](C)Cc1cccc(C(F)(F)F)c1 | inactive |
| CCCOC(=O)c1cncn1C(C)c1ccccc1 (centres undefined) | inactive |
| O=c1oc2ccccc2c(O)c1Cc1c(O)c2ccccc2oc1=O | inactive |
| O=[N+]([O-])O[C@H]1CO[C@H]2[C@@H]1OC[C@H]2O[N+](=O)[O-] | inactive |
| C=CCN1C[C@H](C)N([C@H](c2ccc(C(=O)N(CC)CC)cc2)c2cccc(OC)c2)C[C@H]1C | inactive |
| c1ccc(CN2CCNCC2)cc1 | inactive |
| O=C(O)/C=C\C(=O)O | inactive |
| Clc1ccc(C(c2ccc(Cl)cc2)C(Cl)(Cl)Cl)cc1 | inactive |
| Clc1cccc(SC2CCNCC2)n1 | inactive |
| CNCC(=O)c1ccc(O)c(O)c1 | inactive |
| COc1cccc(C(=O)CCN[C@@H](C)[C@H](O)c2ccccc2)c1 | inactive |
| C[N+]1(CCF)[C@@H]2CC[C@H]1CC(OC(=O)C(O)(c1ccccc1)c1ccccc1)C2 (some centres undefined) | inactive |

assay: qHTS assay for measurement of the activity of small molecule inhibitors on Zika virus induced Caspase-3 activity in human iPSC derived neural progenitor cells (hNPCs) (AID 1224857; active = well fitted inhibition curve with a large enough effect; note: % of control where 0% means no effect; nearly all actives have a fitted effect of over 65% in size); conditions: hNPCs ZIKV-induced caspase-3/7, Caspase-Glo luminescence, 6 h; series mostly up to 45.7 µM; activity change, negative = inhibition: at the top concentration
How it was run: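 After overnight (16–20 h) culture at 350 cells/well, hNPCs get compound, then ZIKV 2 FFU/cell one hour later. Six hours on, Caspase-Glo 3/7 is added and luminescence measured.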

| Compound | activity change, negative = inhibition | outcome |
| --- | --- | --- |
| COc1cc(CC(C)N)cc(OC)c1OC (centres undefined) | 2.41% [at 92.8 µM] (inactive) |  |
| CC(=O)C1CCOC1=O (centres undefined) | 1.27% (inactive) |  |
| C[C@@H](N)[C@@H](O)c1ccccc1 | 5.74% (inactive) |  |
| O=C1OC(c2ccc(O)c(S(=O)(=O)O)c2)(c2ccc(O)c(S(=O)(=O)O)c2)c2c(Br)c(Br)c(Br)c(Br)c21 | -14.9% (inactive) |  |
| CCC(C)C(C)(COC(N)=O)COC(N)=O (centres undefined) | 4.45% (inactive) |  |
| CC(C(=O)c1ccccc1)N(C)C (centres undefined) | 2.21% (inactive) |  |
| COC(=O)[C@@H](N)CCCN/C(N)=N/[N+](=O)[O-] | 9.16% (inactive) |  |
| CN1C(=O)CCS(=O)(=O)C1c1ccc(Cl)cc1 (centres undefined) |  | inactive |
| c1ccc(N2CCNCC2)cc1 | -0.975% (inactive) |  |
| COc1cc(CCN)cc(OC)c1OC | 1.88% [at 92.8 µM] (inactive) |  |
| COc1ccc2c(c1OC)C(=O)O[C@H]2[C@@H]1c2cc3c(cc2CCN1C)OCO3 |  | inactive |
| NC(=O)c1cc([N+](=O)[O-])cc([N+](=O)[O-])c1 | -10.3% (inactive) |  |
| CCC1(c2ccc(N)cc2)CCC(=O)NC1=O (centres undefined) |  | inactive |
| O=C1c2ccccc2C(=O)c2ccccc21 | 10.6% [at 20.5 µM] (inactive) |  |
| NC(=O)CS(=O)C(c1ccccc1)c1ccccc1 (centres undefined) | -5.65% (inactive) |  |
| CC(C)(N)Cc1ccccc1Cl | 7.83% (inactive) |  |
| CC[N+]1(CC)CCC(OC(=O)C(O)(c2ccccc2)c2ccccc2)C1 (centres undefined) | -4.88% (inactive) |  |
| CCC(CC)(CNC(=O)CCCO)c1cccc(OC)c1 | 0.904% (inactive) |  |
| CN1C(=O)NC(=O)C(C)(C2=CCCCC2)C1=O (centres undefined) | -10.1% (inactive) |  |
| CCCCC/C=C\C/C=C\C/C=C\C/C=C\CCCC(=O)NCC(=O)O | -1.3% (inactive) |  |

| Compound | activity change, negative = inhibition | outcome |
| --- | --- | --- |
| CN(C)CCc1c[nH]c2cccc(OP(=O)(O)O)c12 | -0.962% [at 92.8 µM] (inactive) |  |
| NCCc1ccc(O)cc1 |  | inactive |
| CCN(CCO)CCn1c(Cc2ccccc2)nc2c1c(=O)n(C)c(=O)n2C | 11.6% (inactive) |  |
| CNC(C)(C)Cc1ccccc1 | 2.42% (inactive) |  |
| C[C@]12CC[C@H]3[C@@H](CCC4=CC(=O)CC[C@@H]43)[C@@H]1CC[C@@H]2OC(=O)CCC1CCCCC1 | 120% (inactive) |  |
| Clc1ccccc1N1CCNCC1 | -3.14% (inactive) |  |
| COC(=O)C(Cl)C(=O)OC | -2.16% (inactive) |  |
| CCN[C@@H](C)Cc1cccc(C(F)(F)F)c1 | 2.83% (inactive) |  |
| CCCOC(=O)c1cncn1C(C)c1ccccc1 (centres undefined) | -15.8% (inactive) |  |
| O=c1oc2ccccc2c(O)c1Cc1c(O)c2ccccc2oc1=O | 8.83% (inactive) |  |
| O=[N+]([O-])O[C@H]1CO[C@H]2[C@@H]1OC[C@H]2O[N+](=O)[O-] | 5.8% (inactive) |  |
| C=CCN1C[C@H](C)N([C@H](c2ccc(C(=O)N(CC)CC)cc2)c2cccc(OC)c2)C[C@H]1C | -7.52% (inactive) |  |
| c1ccc(CN2CCNCC2)cc1 | 9.59% [at 178 µM] (inactive) |  |
| O=C(O)/C=C\C(=O)O | -14.4% (inactive) |  |
| Clc1ccc(C(c2ccc(Cl)cc2)C(Cl)(Cl)Cl)cc1 | 304% (inactive) |  |
| Clc1cccc(SC2CCNCC2)n1 | 3.87% (inactive) |  |
| CNCC(=O)c1ccc(O)c(O)c1 | -2.81% (inactive) |  |
| COc1cccc(C(=O)CCN[C@@H](C)[C@H](O)c2ccccc2)c1 | -14.8% (inactive) |  |
| C[N+]1(CCF)[C@@H]2CC[C@H]1CC(OC(=O)C(O)(c1ccccc1)c1ccccc1)C2 (some centres undefined) | 8.15% (inactive) |  |
